# Compound activity (PubChem)
# Shiga toxin inh = blocks Shiga toxin action in Vero cells. Vero cells, Shiga toxin protein synthesis inhibition reporter. inhibition, % at 38.7 µM. 290,000 tested, 9.2% active; in the data active means inhibition mostly above about 28%, no sharp cut-off; inactive means mostly below about 43%; further: 0% is about no effect
# Pf growth 96h = inhibits malaria parasite growth, 96 h | P. falciparum luciferase reporter growth, 96 h | Potency, µM (doses to about 28.7 µM), for the others: top-dose activity change, negative = inhibition, most hits filed as inhibitors | 320,000 tested, 6.9% active; further: potency means the concentration at half of the fitted maximal effect; on the % scale 0 is the no-effect control and ±100 the full control effect
#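 Luminescence readout: decreased luciferase signal marks inhibited growth of reporter-expressing P. falciparum in infected red cells (2% hematocrit, 0.05% parasitemia final), exposed to compound two generations (96 h, 37 C, 5% CO2).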
# HCMV antiviral = human cytomegalovirus inhibition. HFF cells, HCMV-luciferase reporter, 72 h; hits give low values. activity change, negative = inhibition, % at 57.5 µM. 410,000 tested, 4.5% active. AID 1259415; in the data active means activity change below about -60%; inconclusive means no clear call, values can overlap the other calls; inactive means above about -39%; further: on the % scale 0 is the no-effect control and ±100 the full control effect
#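 Compounds were evaluated in HFFs infected with an HCMV luciferase reporter virus (MOI 1 PFU/cell). Luciferase in lysates collected 72 h post infection served as the replication measure.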
# CHX counter = counter-screen hit for Shiga toxin inhibitors, cycloheximide. 300,000 tested, 12% active. cell reporter, cycloheximide protein synthesis inhibition counterscreen. max response, %; in the data active means max response mostly above about 13%, no sharp cut-off; inactive means mostly below about 14%; further: read at 38.3 µM for the half of the compounds with a filed dose; 0% is about no effect
# Pf growth 48h = P. falciparum growth inhibition at 48 hours (one generation); P. falciparum luciferase growth in erythrocytes, 48 h; Potency, µM (top dose mostly 28.7 µM), for inactives: at the top dose activity change, negative = inhibition, usual class: inhibitors; 310,000 tested, 5.9% active; AID 504832; further: potency means the concentration at half of the fitted maximal effect; on the % scale 0 is the no-effect control and ±100 the full control effect
#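 Firefly luciferase activity from engineered P. falciparum reports growth; inhibitors lower the luminescent signal. Cultures contained 2% hematocrit erythrocytes at 0.1% final parasitemia.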
# Starred values were filed as active, the others as inactive; ? = inconclusive; . = not tested or not shown. This is a sample that favours compounds with a hit; in the whole collection about 20% have one here. Unless noted, the call rests on the fitted dose curve; in most records, active means well fitted inhibition curve with a large enough effect; inconclusive means small, poorly fitted or top-dose-only effect, or another doubt; inactive means no such curve, though single readings can be large or run the other way.
SMILES,Shiga toxin inh,Pf growth 96h,HCMV antiviral,CHX counter,Pf growth 48h
CC(C)[C@@H](CO)NC(=O)c1ccc2c3n(nc2c1)-c1ccccc1CO3,50.0*,342.5%,175.6,36.7*,219.4%
CCC1CN(C(=O)Nc2cccc(OC)c2)c2ccccc2O1 (stereo not drawn),.,.,-1.5,.,.
COc1ccc(CNC(=O)c2cnc(N3CCCC3)nc2C)c(OC)c1,.,.,-8.5,.,.
Cc1cccc(NC(=O)CCc2ccc(C)o2)c1,46.3,?,61.0,18.3*,16.3%
O=C(Nc1ccc(Br)cc1)Nn1cnnc1,21.2,0.5%,-19.0,11.5*,103.2%
COc1cc(C(=O)Nc2ccc3c(c2)nc(C)n3C)cc(OC)c1OC,12.1,10.3%,63.6,11.6,58.6%
O=C(COC(=O)[C@@H]1CCCN1S(=O)(=O)c1ccccc1F)Nc1ccc(OC(F)F)cc1,-7.7,14.0%,-30.1,-2.3,-9.4%
CCCCCCCCSc1nnc(CSc2nc3nc(C)cc(C)n3n2)o1,-6.0,?,7.1,-4.8,11.7µM*
O=C(N/N=C/c1cccc(OC(=O)c2ccc3c(c2)OCO3)c1)c1cncc(Br)c1,56.1*,-28.3%,-13.0,48.8*,36.5%
COc1ccc(NC(=O)Cn2nc(C)c([N+](=O)[O-])c2C)cn1,17.3,?,-6.3,-3.4,4.0%
O=C(NC1CC(=O)N(c2ccccc2)C1)c1cccs1 (stereo not drawn),.,.,-36.3,.,.
O=S1(=O)CC(N2CCCCC2)CN1Cc1ccccc1 (stereo not drawn),.,.,-27.8,.,.
O=C(Nc1ccc(Br)cc1)c1cc(-c2cccs2)on1,114.4*,-4.6%,5.8,22.2*,111.9%
CCNC(=S)N=Nc1c(O)[nH]c2ccc([N+](=O)[O-])cc12,-4.8,6.57µM*,-14.9,4.4,?
CCOc1ccc(NC(=O)c2sc(-n3nc(C)c(CCC(C)C)c3C)nc2C)cc1,.,.,14.3,.,.
Cc1cc(C)nc(SC/C=C/c2ccccc2)n1,.,41.6%,0.9,23.2*,19.7%
O=C(CSc1c2c(nc3ccc(Cl)cc13)CCCC2)N1CCCCC1,.,.,0.9,.,.
CCOC(=O)C1CCN(C(=O)c2ccc(N(C)S(=O)(=O)c3ccc(OC)cc3)cc2)CC1,2.9,102.7%,-14.3,-3.6,-6.2%
CCN(CCNCC(O)COc1ccccc1C(C)C)c1cccc(C)c1 (stereo not drawn),-6.8,5.22µM*,13.8,-4.1,3.29µM*
COC(=O)C1=C(C)N(Cc2ccccc2)C(=NCC(C)C)N[C@H]1c1cccc(F)c1,1.0,?,-30.4,-3.8,13.1µM*
CC(=O)c1c(C)[nH]c(C(=O)Nc2nccs2)c1C,93.3*,62.4%,55.5,40.4*,364.7%
COc1ccc(C(CNC(=O)c2cc3ccccc3cc2O)N2CCOCC2)cc1 (stereo not drawn),.,10.4µM*,2.0,.,9.28µM*
O=C(CCCCl)NC(=S)Nc1ccc(CN2CCOCC2)cc1,48.1,?,-11.0,12.7*,138.2%
COc1cccc2c(N/N=C/c3ccc(O)c(O)c3)cc(C)nc12,53.4*,-2.9%,129.4,22.1*,57.2%
Cc1cccc(N=C2NC(=O)C(CO)(CO)S2)c1,-6.5,?,0.8,1.0,9.3%
Clc1ccccc1-c1nnc2sc(-c3ccc4c(c3)OCO4)nn12,40.1*,-19.2%,40.6,19.2*,11.7µM*
